# Laboratory results as given in PubChem BioAssay (NCI).
# This is part of a sample that, as a whole, favours compounds with a hit. Of some 83,000 tested, about 20% had one in any assay.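 Note: values are percent growth. 100 is the growth of untreated cells, values between 100 and 0 indicate rising inhibition; between -100 and 0 indicates cell death.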 Unmarked numbers belong to inactive results. Activity calls are given as the source filed them. Rule for the calls: active = growth percent below 10; inactive = the rest.
# How the values were obtained:
# Assay in all cases: NCI-60 one-dose screen, 48 h (100 = growth as untreated, 0 = no growth, -100 = all killed)
# Conditions in all cases: 10 µM unless noted
# NCI-H23 lung = tested on: NCI-H23 lung
# NCI-H226 lung = tested on: NCI-H226 lung
# NCI-H322M lung = tested on: NCI-H322M lung
# HOP-62 NSCLC = tested on: HOP-62 NSCLC
# NCI-H460 lung = tested on: NCI-H460 lung
# HOP-92 NSCLC = tested on: HOP-92 NSCLC
# NCI-H522 lung = tested on: NCI-H522 lung
# A549/ATCC NSCLC = tested on: A549/ATCC NSCLC
# 786-0 renal = tested on: 786-0 renal
# COLO 205 colon = tested on: COLO 205 colon
# DU-145 prostate = tested on: DU-145 prostate
# MALME-3M melanoma = tested on: MALME-3M melanoma
# MDA-MB-231 breast = tested on: MDA-MB-231 breast
# RXF 393 renal = tested on: RXF 393 renal
# SF-268 CNS = tested on: SF-268 CNS
# SF-295 CNS = tested on: SF-295 CNS
# SF-539 CNS = tested on: SF-539 CNS
# UACC-257 melanoma = tested on: UACC-257 melanoma
# M14 melanoma = tested on: M14 melanoma
# K-562 leukemia = tested on: K-562 leukemia
SMILES,growth (NCI-H23 lung),growth (NCI-H226 lung),growth (NCI-H322M lung),growth (HOP-62 NSCLC),growth (NCI-H460 lung),growth (HOP-92 NSCLC),growth (NCI-H522 lung),growth (A549/ATCC NSCLC),growth (786-0 renal),growth (COLO 205 colon),growth (DU-145 prostate),growth (MALME-3M melanoma),growth (MDA-MB-231 breast),growth (RXF 393 renal),growth (SF-268 CNS),growth (SF-295 CNS),growth (SF-539 CNS),growth (UACC-257 melanoma),growth (M14 melanoma),growth (K-562 leukemia)
COc1ccc(C(=O)/C=C/c2ccccc2Br)cc1S(N)(=O)=O,-21.4% (active),21.5%,20.6%,-18.7% (active),1.47% (active),76.8%,-67% (active),-81.4% (active),-78% (active),-72.8% (active),-31.7% (active),62.3%,-20.8% (active),-70% (active),14.2%,-76.6% (active),-74.9% (active),15.5%,-11.7% (active),–
COc1ccc(C(=O)/C=C/c2cccc3ccccc23)cc1S(N)(=O)=O,-20.5% (active),32.7%,14.8%,18.2%,2.2% (active),73%,-67% (active),7.01% (active),-29.8% (active),-78.6% (active),13.2%,30.1%,21.8%,-59.4% (active),14.4%,-61.7% (active),-83.4% (active),-42.6% (active),-74% (active),–
NS(=O)(=O)c1ccc(-n2cc(-c3cccc(NC(=O)c4ccc(Cl)c(C(F)(F)F)c4)c3)nn2)cc1,-4.59% (active),10%,33.4%,3.02% (active),18.1%,-5.36% (active),45.8%,4.33% (active),22.5%,2.2% (active),18.3%,39.9%,-5.26% (active),–,29.4%,7.53% (active),-38.8% (active),39.1%,16.2%,–
COc1ccc(C(=O)/C=C/c2ccc3ccccc3c2)cc1S(N)(=O)=O,-23.7% (active),20.1%,11.3%,-30.1% (active),2.36% (active),24.9%,-62.9% (active),-78.4% (active),-89.2% (active),-76.3% (active),-9.03% (active),18.1%,6.01% (active),-60.2% (active),12.8%,-80.5% (active),-87.9% (active),-48.4% (active),-78.5% (active),–
CN1CCN(c2ccc(C(=O)/C=C/c3cc(C(F)(F)F)cc(C(F)(F)F)c3)cc2)CC1,-66.2% (active),-42.9% (active),-81.7% (active),-74.9% (active),-40.8% (active),-55.2% (active),-69.6% (active),-87.8% (active),-97.9% (active),-83.4% (active),-73.9% (active),-86.5% (active),-89.9% (active),-86.7% (active),-51% (active),-86.4% (active),-97% (active),-88.9% (active),-97.4% (active),–
OCC1(CCCc2ccccc2)CCCN(c2nccc3ccccc23)C1 (configuration not stated),14.9%,37.7%,82.5%,72.6%,34%,–,22.9%,39.7%,45.4%,10.4%,68.3%,24.8%,52.1%,61.1%,61.8%,17%,43.1%,10.6%,8.76% (active),18.6%
COc1cc(OC)cc(C(=O)Nc2cccc(-c3cn(-c4ccc(S(N)(=O)=O)cc4)nn3)c2)c1,80.3%,57.5%,89.9%,6.62% (active),82.8%,24.2%,69.1%,90.9%,74.6%,109%,97.2%,79.9%,67.5%,57.5%,50.3%,63%,60.3%,101%,91.3%,–
COc1ccc(C(=O)/C=C/c2ccc(Cl)c(Cl)c2)cc1S(N)(=O)=O,-23.6% (active),25.5%,21.3%,-47.1% (active),7.22% (active),31.2%,-47.2% (active),11.2%,-94.4% (active),-75.9% (active),25.2%,28%,20.7%,-69.2% (active),24.6%,7.4% (active),-86.5% (active),1.95% (active),-70.9% (active),–
CC(C)(C)OC(=O)/C=C/c1cccc2c1C(=O)NC(C)(c1cc3cc(Cl)ccc3oc1=O)N2 (configuration not stated),53%,50.6%,60.9%,64%,43.9%,–,34.9%,27.4%,54.5%,19.4%,61.1%,51.2%,67.1%,10.2%,51.4%,24.9%,66.7%,41.7%,49.3%,17.1%
COc1ccc(C(=O)/C=C/c2c(F)cccc2Cl)cc1S(N)(=O)=O,-16% (active),22.2%,17.4%,2.33% (active),3.49% (active),9.66% (active),-61.1% (active),8.28% (active),0.405% (active),-84.7% (active),-0.489% (active),12.7%,17.2%,-44.4% (active),24.4%,12.7%,-62.9% (active),12.7%,-59.4% (active),–
Cn1cc(-c2cc3nc(-c4cn(C)c5ncc(Br)cc45)cc(N)n3n2)c2cc(Cl)ccc21,-77% (active),-40.8% (active),-73.1% (active),-78.1% (active),-69.9% (active),–,-79.8% (active),-75.2% (active),-65.3% (active),-77.6% (active),-58.3% (active),-91.9% (active),-85.5% (active),-64.4% (active),20.1%,-72.5% (active),-96.9% (active),-82.7% (active),-86.8% (active),-29.2% (active)
O=C(NN1C(=O)/C(=C/C=C/c2ccc([N+](=O)[O-])o2)SC1=S)c1cccc(O)c1,-89% (active),-92.2% (active),-66.9% (active),-73.5% (active),-49.3% (active),–,-96.6% (active),-67.4% (active),-91.5% (active),-79.7% (active),-99.2% (active),-99.2% (active),-98.4% (active),-89.6% (active),-91.3% (active),-40.1% (active),-100% (active),-85.2% (active),-89% (active),6.17% (active)
